ELG1 DNA repair – qHTS screen for small molecules that inhibit ELG1-dependent DNA repair in human embryonic kidney (HEK293T) cells expressing luciferase-tagged ELG1. HEK293T ELG1-luciferase reporter, luminescence, 16 h; DNA damage induced by 5-fluorouridine. Potency, µM (top dose mostly 46.1 µM), without a hit: at the top dose activity change, negative = inhibition, actives largely listed as inhibitors. hit rate 2.3% among 330,000. AID 504467, 2011; also: potency is read from the fitted curve at half-maximal effect; nearly all actives have a fitted effect of over 55% in size
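Cells (2,000 per well) received 5-fluorouridine plus test compound or DMSO and were incubated 16 hr at 37 °C, 5% CO2. Luciferase activity was read by luminescence 30 min after ONE-Glo addition; signal suppression marked inhibition of damage-induced ELG1 function.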
TDP1 cell noCPT – qHTS for Inhibitors of human tyrosyl-DNA phosphodiesterase 1 (TDP1): qHTS in cells in absence of CPT | DT40 Tdp1-/- hTDP1 cells, no CPT, ATP luminescence, 48 h | Potency, µM (doses to about 46.2 µM), for the others: at the highest dose activity change, negative = growth inhibition, hits mostly inhibitors | hit rate 15% among 420,000 | AID 686978, 2013; also: potency is read from the fitted curve at half-maximal effect; nearly all actives have a fitted effect of over 55% in size
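Stably hTDP1-transfected Tdp1-null chicken DT40 cells were treated with library compounds minus camptothecin and grown for at least 48 hr at 37 °C, after which cellular ATP was quantified by luminescence.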
DT40 TDP1 CPT – qHTS for Inhibitors of human tyrosyl-DNA phosphodiesterase 1 (TDP1): qHTS in cells in presence of CPT. chicken DT40 Tdp1-/-;hTDP1 cells + 20 nM CPT, ATP luminescence, 48 h. Potency, µM (top dose mostly 46.2 µM), for inactives: at the highest dose activity change, negative = growth inhibition, usual class: inhibitors. hit rate 12% among 420,000. AID 686979, 2013; also: potency is read from the fitted curve at half-maximal effect; nearly all actives have a fitted effect of over 55% in size
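Chicken DT40 Tdp1-/- cells complemented with human TDP1, 400 cells/well, exposed to compounds plus 20 nM camptothecin for at least 48 h at 37 C; viability read as ATP content by CellTiter-Glo luminescence.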
IL-1B inflam inh – qHTS for Inhibitors of Inflammasome Signaling: IL-1-beta AlphaLISA Primary Screen; THP-1 LPS/ATP IL-1B secretion, AlphaLISA, 16 h; stronger effect = lower value; activity change, % at 57.5 µM; hit rate 4.7% among 360,000; AID 743279, 2014; in the data active = activity change below about -50%; inconclusive = mostly about -30% to -49%
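Secreted IL-1B measured by AlphaLISA bead assay after 16 h compound exposure of THP-1 cells; compounds (final up to 57.5 uM) added 1 h before LPS (250 ng/mL) and ATP (1.25 mM) stimulation; lower signal means less secretion.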
Giardia kill – Small Molecules that selectively kill Giardia lamblia: qHTS. Giardia lamblia trophozoite viability. AID 540267, 2011. hit rate 0.15% among 340,000. activity change, % at 7.66 µM, hits read low; in the data active = activity change below about -80%; inconclusive = between about -30% and that limit;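 also: parasites exposed to compound for two days anaerobically before the ATP read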
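Luminescent ATP signal served as the viability read-out, measured 15-30 min after adding ATP detection reagent to trophozoites that had been incubated with compounds for 48 hrs at 37 deg C anaerobically at 100 cells/well.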
TDP1 inh – qHTS Assay for Inhibitors of Tyrosyl-DNA Phosphodiesterase (TDP1); Potency, µM (highest dose often 130 µM), for the others: at the top dose activity change, negative = inhibition, actives largely listed as inhibitors; Tyrosyl-DNA phosphodiesterase 1 (Homo sapiens), Q9NUW8; hit rate 0.28% among 350,000; recombinant TDP1, AlphaScreen DNA substrate cleavage; also: potency is read from the fitted curve at half-maximal effect; nearly all actives have a fitted effect of over 40% in size
Target sequence (Q9NUW8 whole entry, looked up): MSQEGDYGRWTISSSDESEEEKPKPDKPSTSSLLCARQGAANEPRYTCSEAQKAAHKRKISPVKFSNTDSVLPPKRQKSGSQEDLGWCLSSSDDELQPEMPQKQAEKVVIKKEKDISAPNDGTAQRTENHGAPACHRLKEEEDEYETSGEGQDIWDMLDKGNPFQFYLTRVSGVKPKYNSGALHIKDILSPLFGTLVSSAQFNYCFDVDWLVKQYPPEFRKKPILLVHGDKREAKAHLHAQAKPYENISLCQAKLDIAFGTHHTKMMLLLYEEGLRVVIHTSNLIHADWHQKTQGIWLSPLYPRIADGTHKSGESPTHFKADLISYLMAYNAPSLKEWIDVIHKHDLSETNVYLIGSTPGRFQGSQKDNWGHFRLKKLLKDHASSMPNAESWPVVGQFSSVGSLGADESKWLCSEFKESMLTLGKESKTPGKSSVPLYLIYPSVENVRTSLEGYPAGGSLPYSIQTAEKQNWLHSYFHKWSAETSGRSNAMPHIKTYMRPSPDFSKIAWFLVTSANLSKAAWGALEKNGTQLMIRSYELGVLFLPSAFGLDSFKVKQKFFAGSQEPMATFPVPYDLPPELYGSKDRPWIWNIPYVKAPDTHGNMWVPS
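Here, a 5' biotin and 3' phosphotyrosine-FITC DNA oligonucleotide reports Tdp1 activity: intact substrate bridges AlphaScreen beads, while cleavage leaves a 3' phosphate and drops signal. All incubations at room temperature.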
An asterisk follows results filed as active; ? = inconclusive; nt = no result given; [ ] = remark or other dose. Sampled rows, rich in hits. Any-hit rate of the full collection: about 19%. Unless noted, calls follow the shape of the dose curve; as a rule, active = well fitted curve in the direction sought with a large enough effect; inconclusive = small, poorly fitted or top-dose-only effect, or another doubt; inactive = no such curve, though single readings can be large; an effect the other way counts as inactive or inconclusive. % is scaled to controls: 0 for no effect and ±100 for the full control effect.

SMILES | ELG1 DNA repair | TDP1 cell noCPT | DT40 TDP1 CPT | IL-1B inflam inh | Giardia kill | TDP1 inh
O=C(NC1CC(=O)N(c2ccc(Cl)cc2)C1)c1cc2ccccc2o1 (stereo not drawn) | nt | -18.9% | -0.9% | nt | nt | 2.6%
CCOC(=O)c1c(-c2ccc(F)cc2)csc1NC(=O)c1c(-c2ccccc2)noc1C | ? | 20.6µM* | ? | -3.9 | -16.1 | 3.2%
CC1CCC(NC(=O)CCc2cn(Cc3ccccc3Cl)c3ccccc23)CC1 (stereo not drawn) | nt | ? | ? | nt | nt | 0.0%
CC(N)c1csc(Nc2ccc(S(C)(=O)=O)cc2)n1 (stereo not drawn) | nt | -0.4% | 16.1% | -3.3 | nt | nt
COc1ccc(NC(=O)Nc2nnc(-c3ccco3)s2)cc1 | ? | 4.5% | 0.0% | 32.5 | -14.2 | nt
CC1CCCN(c2ncnc3c2cnn3-c2ccc(F)cc2)C1 (stereo not drawn) | nt | ? | ? | nt | nt | 2.6%
CN(CC(=O)Nc1ccccc1Cl)CC(=O)Nc1ccccc1[N+](=O)[O-] | ? | 20.6µM* | ? | 17.3 | 1.2 | 4.8%
CC(=O)c1cccc(NC(=O)c2cccc3c(-c4cnn(C)c4)coc23)c1 | nt | 20.6µM* | 13µM* | -81.1* | nt | nt
CCc1ccc(NC(=O)c2ccc(F)c(S(=O)(=O)N(CC)c3ccccc3)c2)cc1 | ? | 8.2µM* | ? | 18.5 | -6.0 | 1.4%
COc1cccc(N2CCN(C(=O)c3ccc(Cn4c(=O)[nH]c5cc(OC)c(OC)cc5c4=O)cc3)CC2)c1 | nt | 4.11µM* | 9.2µM* | nt | nt | 8.8%
CCN(CC)C(=O)c1cccc(-c2csc(C(O)c3cccc(OC)c3)n2)c1 (stereo not drawn) | nt | 4.61µM* | 23.1µM* | -17.5 | nt | nt
CC(NC(=O)CCC(=O)Nc1ccccc1O)c1ccccc1 (stereo not drawn) | nt | -1.2% | 2.8% | 15.1 | 0.4 | nt
COc1ccccc1CNC(=O)CCn1cnc2ccccc2c1=O | nt | -21.7% | -2.6% | nt | nt | nt
CC(C)(C)OC(=O)N1CCC(c2c(C(=O)NCCN3CCCC3)cnn2-c2ccc(Cl)cc2)CC1 | nt | 23.1µM* | ? | nt | nt | 2.1%
CCOc1ccccc1CNC(=O)c1cc2c(=O)n(Cc3cccnc3)ccc2nc1C | nt | -28.7% | ? | nt | nt | 5.8%
COc1ccc(N(S(=O)(=O)c2ccccc2)S(=O)(=O)c2ccccc2)c(N)c1 | -25.8% | ? | ? | 17.4 | -0.8 | -0.2%
Cc1ccccc1OCC(=O)NNC(=O)c1cc(S(=O)(=O)N2CCOCC2)ccc1N1CCCC1 | 3.0% | -11.7% | -12.5% | -24.1 | -4.0 | 1.1%
Cc1sc2ncn(CC(=O)N3CCN(c4ccccc4)CC3)c(=O)c2c1S(=O)(=O)N1CCN(c2ncccn2)CC1 | nt | ? | ? | nt | nt | 0.0%
Cc1ccc(NC(=O)COC(=O)C2CC(=O)N(Cc3ccccc3)C2)cc1F (stereo not drawn) | 14.1% | -28.1% | 12.4% | 5.2 | 16.8 | -3.5%
c1ccc2sc(C3CCN(Cc4nnnn4Cc4ccc5c(c4)OCO5)CC3)nc2c1 | ? | 18.4µM* | ? | -4.1 | -1.4 | 4.4%
CC(=O)N1c2c(cc(Br)cc2S(=O)(=O)N2CCN(c3cc(C)ccc3C)CC2)CC1C (stereo not drawn) | nt | 14.6µM* | 16.4µM* | nt | nt | 0.0%
CC(C(=O)NC1C=CS(=O)(=O)C1)N1C(=O)/C(=C/c2ccc(Cl)cc2)SC1=S (stereo not drawn) | ? | ? | ? | -58.9* | ? | 5.2%
CCc1cc(=O)oc2c(C)c(OC(C)C(=O)NCCCn3ccnc3)ccc12 (stereo not drawn) | 17.2% | 0.0% | -7.0% | 0.0 | -7.6 | 0.1%
C[C@@H]1CC=C[C@@H]2[C@H]1C(=O)N(Cc1ccccc1)[C@H]2c1cccc(Br)c1 | 21.7% | ? | ? | 28.0 | 6.8 | -0.5%[56.1 µM]
Cc1nc(SCC(=O)NC(C)(C#N)C2CC2)c2c(-c3cccs3)csc2n1 (stereo not drawn) | ? | ? | ? | -58.9* | -9.0 | 5.4%
SMILES | ELG1 DNA repair | TDP1 cell noCPT | DT40 TDP1 CPT | IL-1B inflam inh | Giardia kill | TDP1 inh
CC(C)(C)[C@@H]1COC(=O)[C@@H](NC(=O)OCC2c3ccccc3-c3ccccc32)C/C=C\C[C@@H](CC(=O)NCCO)C(=O)N1 | 0.3% | 11.6µM* | 18.4µM* | 30.3 | 12.6 | ?
Cc1ccc(-c2nc(N)c3c(-c4ccc(C)cc4)nn(C(C)(C)C)c3n2)cc1 | -0.2% | -29.7% | ? | -3.3 | 24.7 | -3.1%
COc1ccc(OC)c(NC(=O)c2cc(-c3cc(Cl)ccc3O)n[nH]2)c1 | ? | 11.6µM* | 18.4µM* | ? | 0.1 | -6.1%
Cc1ccc(NC(=O)Cc2ccccc2)c(C)c1 | 21.8% | nt | nt | nt | nt | 0.0%
CCn1c2ccccc2c2cc(NC(=O)CN(C)CC(=O)Nc3ccc(N4CCOCC4)cc3)ccc21 | ? | 23.1µM* | ? | ? | 0.8 | 4.3%
c1ccc(OCCn2cnc3ccccc32)cc1 | ? | ? | ? | -3.9 | -7.0 | 0.0%
CC(=O)Nc1ccc(-c2ccnc3c2CC(C)(C(=O)NCc2cccc(Cl)c2)O3)cc1 (stereo not drawn) | nt | 23.1µM* | ? | -13.1 | nt | nt
O=C(NC1CCCCC1)N(CCO)Cc1cc2cc3c(cc2[nH]c1=O)OCCO3 | 0.0% | ? | ? | 7.1 | -12.7 | 1.1%
O=C(CCN1C(=O)/C(=C/c2ccccc2Cl)SC1=S)NC1C=CS(=O)(=O)C1 (stereo not drawn) | 0.0% | 23.1µM* | 18.4µM* | -63.4* | -19.4 | -5.9%
CS(=O)(=O)Nc1cc(C(=O)N2CCNC(=O)C2)c2c(c1)ncn2CCc1ccccc1 | nt | -14.6% | 0.7% | nt | nt | nt
COc1ccc(Cc2nc3ccc(C(=O)N4CCN(C)C(C)C4)cc3o2)cc1OC (stereo not drawn) | -3.9% | 18.4µM* | ? | -1.1 | ? | 1.9%
NC(c1csc(Nc2nncc3ccccc23)n1)c1ccccc1Cl (stereo not drawn) | nt | 14.6µM* | 29.1µM* | -21.6 | nt | nt
CC(C)C(=O)N1CCCC1(C)C(=O)NCc1ccc(Cl)cc1 (stereo not drawn) | nt | 8.9% | -19.0% | 12.2 | nt | nt
COc1cc2c(cc1OC)C1C/C(=N\O)C(CC(C)C)CN1CC2 (stereo not drawn) | -1.0% | 20.6µM* | ? | 29.6 | -13.6 | 5.0%
COc1cc(NS(=O)(=O)c2cc(Br)cc3c2N(C(C)=O)C(C)C3)cc(OC)c1 (stereo not drawn) | nt | 18.4µM* | 13µM* | nt | nt | 0.0%
